Screens as filed in PubChem.
Tg IFNy HTS: T. gondii growth inhibition under IFN-gamma; Toxoplasma gondii growth in IFN-gamma-treated host cells; active compounds read low; activity change, negative = inhibition, % (no concentration beside the values); hit rate 3.8% among 69,000; AID 1259416; in the data active = activity change below about -70%, passing the limit was not always enough;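 note: host cells are HeLa cells infected with Toxoplasma gondii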
Active calls of the source: *; ! = a repeat was not active. The sample as a whole holds a higher share of hits than the screen did.

SMILES	Tg IFNy HTS
CC(=O)CC/C=C(\C)CC/C=C(\C)CC/C=C(\C)CCC=C(C)C	-77.2*
COc1ccc(CNC(=O)Cn2c(=O)cc(-c3nc(C4CC4)no3)c3ccccc32)cc1	13.6
CN(Cc1cccs1)c1nc(C(C)(C)C)nc2c1cnn2C	-53.3
CCn1c(C2CCCN(C(=O)c3cccnn3)C2)nn(CCN(C)C)c1=O (centres undefined)	0.9
O=C(Nc1ccc(F)cc1)N1C[C@@H]2[C@H](c3ccccc31)[C@H](CO)N2Cc1ccccc1Cl	37.4
Cc1ccc(C)c(S(=O)(=O)N2CCC3(CC2)Nc2cc(F)ccc2-n2cccc23)c1	44.7
O=C(c1ccccc1)N1CCC[C@@H]1Cn1nnc(-c2cccs2)n1	24.6
CC(=O)N1C[C@H](C(N)=O)[C@@H](c2ccc(CN(C)Cc3c(C)nc4c(C)cccn34)cc2)C1	-12.6
COc1ccc2c3c(n(C)c2c1)[C@@H](CO)N(C(=O)Nc1ccc(F)cc1)CC31CCN(S(=O)(=O)c2cccc(C)c2)CC1	-75.5*
COc1ccc(-c2nc(-c3ccc(O)cc3)[nH]c2-c2ccc(OC)cc2)cc1	7.6
O=C(Cn1ncc2c(N3CCCCCC3)ncnc21)NCc1cc(F)cc(F)c1	57.9
COc1cc2c(cc1OC)CC(=O)N(CCCN(C)C[C@@H]1Cc3cc(OC)c(OC)cc31)CC2	12.8
Cc1ccc(-c2nc(C(=O)N3CCCCCC3)c3n2CCCCC3)cc1	-79.9*
NC(=O)c1csc(-c2cccc(C(=O)O)c2)n1	-2.4
COc1ccccc1CNc1nc(-c2nnc(-c3ccccc3)o2)nc2ccccc12	-96.0*
COc1ccc(C)cc1-c1ccc(C(N)=O)cn1	9.5
Cc1ccc(S(=O)(=O)Nc2c(Cl)c(Cl)nc(C#N)c2Cl)cc1	-92.7*
Cc1nn(C)c(C)c1CCC(=O)N(C)Cc1nc2ccc(Cl)cc2[nH]1	-8.6
COCCN(Cc1nccs1)C(=O)c1oc2cc(C)ccc2c1C	1.8
O=C([C@H]1C[C@H]2CN(c3ncc(F)cn3)C[C@H]1O2)N1CCOCC1	33.7
Cc1cccc(-c2nc(Cn3nnc(-c4nc(-c5ccc(Cl)c(F)c5)no4)c3C)c(C)o2)c1	0.9
C[C@H](CO)N1C[C@H](C)[C@H](CN(C)C(=O)Nc2cccc(F)c2)Oc2cc(C#CC3(O)CCCC3)ccc2S1(=O)=O	-6.7
COCCc1ncc(CN2CCC(c3cc(Cc4cccc(OC)c4)cc(C)n3)CC2)cn1	-29.7
CN(C)C(=O)CNC(=O)c1cc(-c2cnc(N3CCOCC3)nc2)cn1CC1CC1	43.3
O=C1C(Cl)=C(NCCN2CCOCC2)C(=O)c2ncccc21	-80.3*
SMILES	Tg IFNy HTS
COc1cccc2c1OCCCN(Cc1ncccc1C(=O)O)C2	5.4
CCCCCCCCNC(C)C(O)c1ccc(SC(C)C)cc1 (centres undefined)	-78.4*!
CCC1CCCCN1S(=O)(=O)c1cc(-c2nc(C)c(C)s2)sc1C (centres undefined)	-56.1
Oc1cccc(Nc2ccc(Nc3cccc(O)c3)nn2)c1	17.1
COc1ccccc1-n1cc(C(=O)N2CCCC3(CNC(=O)O3)C2)cn1 (centres undefined)	-2.1
Cc1oc(-c2ccc(NC(=O)c3c(F)cccc3Cl)cc2)nc1Cn1cccn1	65.2
CN1C(=O)CCc2cc(NC(=O)C3CC3)ccc21	1.7
CCCNC(=O)N1CC2(CCN(S(=O)(=O)c3ccccc3)CC2)c2c(n(C)c3cc(OC)ccc23)[C@H]1CO	-57.7
COc1ccc(-c2nc3c(s2)CN(C(=O)Nc2cc(C)ccc2C)CC3)cc1OC	21.4
C[C@@H]1CCCCO[C@H](CN(C)C(=O)Nc2ccc(C(F)(F)F)cc2)[C@H](C)CN([C@H](C)CO)C(=O)c2cc(NS(=O)(=O)c3cn(C)cn3)ccc2O1	-82.6*
COc1cccc(-c2ccc3c(c2)O[C@@H](CN(C)Cc2cccnc2)[C@@H](C)CN([C@@H](C)CO)S3(=O)=O)c1	-54.6
Cc1nn(C(=O)c2ccccc2)c2c1C(=O)CC(C)(C)C2	-29.6
c1coc(CN(CCN2CCOCC2)Cc2nc3c(s2)CCCC3)c1	-26.4
CCCc1c(-c2ccccc2)nc2[nH]c3ccccc3n2c1=O	171.0
Cc1nc(C)n(C(C)CC(=O)Nc2cc(Cl)cc(Cl)c2)n1 (centres undefined)	39.2
COc1ccc(C)cc1NC(=O)Cn1c(=O)cc(-c2nc(C3CC3)no2)c2ccccc21	-87.4*
CC(C)(C)C(=O)OCOP(=O)(COCCn1cnc2c(N)ncnc21)OCOC(=O)C(C)(C)C	-80.0*
CO[C@H]1CN(C)C(=O)c2cc(NC(=O)c3nc4ccccc4s3)ccc2OC[C@@H](C)NC[C@H]1C	-13.0
Cc1ccccc1NC(=O)Cn1ncc2c(N3CCN(c4ccccc4)CC3)ncnc21	94.3
O=C(Cn1ncc2c(N3CCN(c4ccccn4)CC3)ncnc21)Nc1cccc(Br)c1	-98.8*
N#Cc1cccc(CN2CCc3ncnc(N4CCCC4)c3CC2)c1	-23.7
CCCCN(Cc1ccccc1)C(=O)c1cc2cccnc2n(Cc2ccccc2)c1=O	-47.5
CO[C@@H]1CN(C)C(=O)c2ccc(NC(=O)c3ccc4c(c3)OCO4)cc2OC[C@@H](C)N(Cc2ccc3c(c2)OCO3)C[C@H]1C	-80.1*
CCc1ccc(-c2c(-c3ccccc3)ncn2CCS(C)(=O)=O)nc1	1.3
COCC1CN(S(=O)(=O)c2cccs2)Cc2nccn2C1 (centres undefined)	-36.0
SMILES	Tg IFNy HTS
Cc1c(CN(C)Cc2cccc(C(C)(C)C)c2O)cnn1C	-93.1*
CS(=O)(=O)CC(=O)N1C[C@H]2COC[C@@]2(COc2ccccn2)C1	-3.9
Cc1cnc(-n2cnnc2)c(-c2ccc3c(c2)OCCO3)c1	3.2
C[C@@H]1CN([C@@H](C)CO)S(=O)(=O)c2ccc(C#Cc3ccccc3F)cc2O[C@@H]1CN(C)C(=O)Cc1cccnc1	-8.4
C=CCN(C)C(=O)c1coc(COc2ccc3ccc(OC)cc3c2)n1	-51.2
C=CCn1c(=O)c(C(=O)NCc2ccc(OC)cc2)c(O)c2ccccc21	-31.6
Cc1cc(NC(=O)CSc2nnc3n(Cc4ccccc4)c4ccccc4n23)no1	-1.6
COc1ccc(CN2C[C@@H]3CCN(C(=O)c4ccno4)CC[C@H]3S2(=O)=O)cc1	-6.1
CSc1ncc(C(=O)Nc2ccc(Oc3ccc4c(c3)OCO4)cc2)cn1	-102.9*
Cc1ccc(F)cc1NC(=O)c1c(O)c2cccnc2n(-c2cccc(F)c2)c1=O	-27.2
COC(=O)[C@@H]1C[C@H](NC(=O)c2ccc(Cl)s2)CN1C	11.4
COCCC(=O)Nc1ccc(-c2nc(Cn3cccn3)c(C)o2)cc1	94.2
O=C(c1cscn1)N1CCCC2(CCCN2Cc2ccccc2F)C1 (centres undefined)	27.6
CC(=O)Nc1ccc(-c2c(-c3ccccc3)ncn2Cc2ccco2)cc1	-3.3
CN1CCN(CCC(=O)N2CCN(c3nsc4ccccc34)CC2)CC1	25.2
CN(C)c1nc2c(c(=O)[nH]1)CCN(C(=O)NC13CC4CC(CC(C4)C1)C3)C2	-3.1
Cc1ccc2c(c1)C(=O)CC1(CCN(C(=O)C3CCCC3)CC1)O2	-4.2
CN(C)S(=O)(=O)c1ccc2c(c1)cc(C(=O)N1CCCCC1)n2Cc1ccncc1	76.5
COc1ccc(-c2nc3c(s2)CN(S(=O)(=O)c2ccc(Cl)cc2)CC3)cc1	16.4
CC(C)CN1CC2CN(C(=O)Nc3ccccc3)CC2C1 (centres undefined)	-12.5
